# Results published in PubChem BioAssay (NCATS).
# Records with an inconclusive call do not appear. Activity calls are given as the source filed them. Calls follow the shape of the dose curve; as a rule, active = well fitted curve in the direction sought with a large enough effect; inconclusive = small, poorly fitted or top-dose-only effect, or another doubt; inactive = no such curve, though single readings can be large; an effect the other way counts as inactive or inconclusive.
# Target: Tyrosine-protein kinase Yes (Homo sapiens) (UniProt P07947)
# Sequence (P07947 whole entry, looked up): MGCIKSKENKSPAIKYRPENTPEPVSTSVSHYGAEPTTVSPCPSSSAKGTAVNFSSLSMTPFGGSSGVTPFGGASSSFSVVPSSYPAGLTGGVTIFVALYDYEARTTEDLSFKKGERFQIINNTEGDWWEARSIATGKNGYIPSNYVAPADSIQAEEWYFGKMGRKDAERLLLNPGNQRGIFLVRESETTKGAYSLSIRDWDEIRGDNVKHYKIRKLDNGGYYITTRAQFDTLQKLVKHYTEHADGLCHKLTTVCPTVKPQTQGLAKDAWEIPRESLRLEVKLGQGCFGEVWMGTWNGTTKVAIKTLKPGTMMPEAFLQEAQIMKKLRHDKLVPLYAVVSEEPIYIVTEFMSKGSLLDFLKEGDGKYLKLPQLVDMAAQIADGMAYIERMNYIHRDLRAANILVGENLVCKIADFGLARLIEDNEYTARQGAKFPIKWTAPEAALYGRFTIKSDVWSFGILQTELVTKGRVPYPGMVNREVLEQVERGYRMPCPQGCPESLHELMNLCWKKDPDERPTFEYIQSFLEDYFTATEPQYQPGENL
# Experiment: qHTS for small molecule inhibitors of Yes1 kinase: Primary Screen (AID 686947); also: nearly all actives have a fitted effect of over 60% in size; also: potency is read from the fitted curve at half-maximal effect;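 as to activity change, negative = inhibition: plate controls were DMSO with enzyme for no effect and no-enzyme DMSO wells for full effect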
# Settings: Yes1 kinase biochemical qHTS inhibition; series mostly up to 76.9 µM; activity change, negative = inhibition: at the top concentration
# Procedure, shortened: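 ADP-Glo luminescence readout; final 4 nM Yes1, 0.1 mM ATP, 0.3 mg/mL poly(E4Y), Tris pH 7.5, MgCl2, DTT, Brij-35. 20 min compound preincubation, 60 min reaction at RT. Normalized to DMSO wells with and without enzyme.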
SMILES,Potency,"activity change, negative = inhibition"
COc1cccc(-n2ncc3c(NN=Cc4ccc(C(=O)NCCN(C)C)cc4)ncnc32)c1,20.7 nM (active),–
NCc1ccc(-c2nc(-c3ccc(Cl)c(O)c3)c(-c3ccncc3)[nH]2)cc1,328 nM (active),–
CCn1c(-c2nonc2N)nc2ccc(F)cc21,–,-1.05% (inactive)
CS(=O)(=O)CCNCc1nc(-c2ccc3ncnc(Nc4ccc(F)c(Cl)c4)c3c2)cs1,4630 nM (active),–
COc1cccc(Nc2nccc(-c3cnn4ncccc34)n2)c1,–,-40.5% (inactive)
Cc1cc(O)cc(C)c1C=Cc1cncc(C(N)=O)c1,463 nM (active),–
NS(=O)(=O)c1cccc(-c2cc3ccncc3cc2OCc2ccccc2)c1,–,50.2% (inactive)
COc1cc2ncnc(Nc3ccc4c(cnn4Cc4ccccc4)c3)c2cc1OC,32.8 nM (active),–
COc1cc(N2CCN(C(C)C)CC2)ccc1Nc1nc(Nc2cccc(F)c2C(=O)O)c2cc[nH]c2n1,–,66.3% (inactive)
CN(C)CCCn1c(-c2nonc2N)nc2cnccc21,–,0.74% (inactive)
CCn1c(-c2nonc2N)nc2ccccc21,–,23% (inactive)
NS(=O)(=O)c1ccc(N=Nc2c(O)[nH]c3ccc(C(=O)NCCc4cnc[nH]4)cc23)cc1,2600 nM (active),–

# Test system: not listed separately
# Experiment: qHTS for small molecule inhibitors of Yes1 kinase: Counter Assay (AID 686950);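 also: no kinase present so only ADP-Glo detection of a fixed ADP amount is tested; luminescence from ADP-Glo reporting ADP in a fixed ATP and ADP mixture; 0% = DMSO wells with ATP plus ADP and -100% = ATP-only wells without ADP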
# Settings: series mostly up to 76.9 µM; activity change, negative = inhibition: at the top concentration
# Procedure, shortened: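 Luminescence read-out from ADP-Glo quantifies a fixed ADP amount (0.02 mM ADP with 0.08 mM ATP) after 60 min at room temperature; signal is normalized between DMSO wells with ATP/ADP and with 0.1 mM ATP alone.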
row,SMILES,"activity change, negative = inhibition"
1,Cc1ccc2[nH]c(O)c(N=Nc3ccc(S(N)(=O)=O)cc3)c2c1,-1.97% (inactive)
2,COc1cccc(-n2ncc3c(NN=Cc4ccc(C)cc4)ncnc32)c1,0.204% (inactive)
3,COc1cccc(-n2ncc3c(NN=Cc4ccc(C(=O)NCCN(C)C)cc4)ncnc32)c1,6.55% (inactive)
4,O=C1NC(=O)C(c2ccccc2)=C1Nc1ccccc1,-1.63% (inactive)
5,NCc1ccc(-c2nc(-c3ccc(Cl)c(O)c3)c(-c3ccncc3)[nH]2)cc1,7.83% (inactive)
6,CCn1c(-c2nonc2N)nc2ccc(F)cc21,5.02% (inactive)
7,CS(=O)(=O)CCNCc1nc(-c2ccc3ncnc(Nc4ccc(F)c(Cl)c4)c3c2)cs1,7.02% (inactive)
8,NS(=O)(=O)c1ccc(N=Nc2c(=O)[nH]c3ccc4[nH]cccc4c23)cc1,-4.38% (inactive)
9,Fc1cccc(COc2ccc(Nc3ncnc4sc(-c5cccs5)cc34)cc2Cl)c1,1.37% (inactive)
10,COc1cccc(Nc2nccc(-c3cnn4ncccc34)n2)c1,-1.92% (inactive)
11,CC(=O)NCc1cccc(C#Cc2cncnc2Nc2ccc(OCc3cccc(F)c3)c(Cl)c2)c1,-1.46% (inactive)
12,O=S(=O)(CCOCc1ccc(-c2ccc3ncnc(Nc4ccc(OCc5cccc(F)c5)c(Cl)c4)c3c2)o1)c1ccccc1,0.528% (inactive)
13,CN(C)CCOc1ccc(-c2cc(-c3ccc4c(c3)CCC4=NO)c(-c3ccncc3)o2)cc1,21.2% (inactive)
14,Cc1cc(O)cc(C)c1C=Cc1cncc(C(N)=O)c1,6.72% (inactive)
15,O=C1NC(=O)C(c2ccccc2Cl)=C1Nc1cc(Cl)c(O)c(Cl)c1,-1.75% (inactive)
16,CCCN1CCC(Oc2cc(Nc3nc(Nc4cccc(F)c4C(N)=O)c4cc[nH]c4n3)c(OC)cc2Cl)CC1,1.1% (inactive)
17,COc1ccc(C2=C(N3CCc4ccccc43)C(=O)NC2=O)cc1,-0.99% (inactive)

row,SMILES,"activity change, negative = inhibition"
1,Fc1ccc(-c2ncn(C3CCNCC3)c2-c2ccnc(Oc3ccc4c(c3)OCO4)n2)cc1,-0.463% (inactive)
2,NS(=O)(=O)c1cccc(-c2cc3ccncc3cc2OCc2ccccc2)c1,0.371% (inactive)
3,CCc1nn2ncccc2c1-c1ccnc(NC2CC2)n1,12.6% (inactive)
4,CCOc1ccc2c(-c3ccnc(Nc4cc(OC)cc(C(F)(F)F)c4)n3)cnn2n1,-0.412% (inactive)
5,COc1cc2ncnc(Nc3ccc4c(cnn4Cc4ccccc4)c3)c2cc1OC,5.1% (inactive)
6,COc1cc(N2CCN(C(C)C)CC2)ccc1Nc1nc(Nc2cccc(F)c2C(=O)O)c2cc[nH]c2n1,11.5% (inactive)
7,CN(C)CCCn1c(-c2nonc2N)nc2cnccc21,-0.0764% (inactive)
8,Fc1ccc(Oc2nccc(-c3c(-c4ccc(F)cc4)ncn3C3CCNCC3)n2)cc1,-2.18% (inactive)
9,O=C(Nc1n[nH]c2nnc(-c3cccnc3)cc12)C1CC1,7.05% (inactive)
10,O=C1NC(=O)C(c2cccc([N+](=O)[O-])c2)=C1Nc1cc(Cl)c(O)c(Cl)c1,-3.81% (inactive)
11,COc1ccc2ncn(-c3cc(OC(C)c4ccccc4Cl)c(C(N)=O)s3)c2c1 (stereo not given),6.21% (inactive)
12,CS(=O)(=O)CCNCc1nc(-c2ccc3ncnc(Nc4ccc(OCc5cccc(C(F)(F)F)c5)cc4)c3c2)cs1,3.91% (inactive)
13,Cc1ccc(NC(=O)c2ccoc2)cc1-c1ccc(C(=O)NCC2CC2)cc1,-2.26% (inactive)
14,Cc1nnc(-c2ccc(C)c(-c3ccc(C(=O)Nc4cccc(C#N)c4)cc3)c2)o1,5.9% (inactive)
15,CCn1c(-c2nonc2N)nc2ccccc21,2.83% (inactive)
16,Cc1cccc(Oc2nccc(-c3c(-c4ccc(F)cc4)ncn3C3CCNCC3)n2)c1C,-1.86% (inactive)
